MARV entry inh: blocks Marburg virus binding to or entry into cells; Marburg virus pseudotyped entry inhibition, cell reporter; Potency, µM (highest dose often 37.8 µM), for inactives: at the top dose activity change, negative = inhibition, hits mostly inhibitors; 300,000 compounds, 1.8% hits; calls by dose curve; tested in HEK293 cells; further: potency means the concentration at half of the fitted maximal effect
LASV entry inh: inhibitors of Lassa virus binding or cell entry; Potency, µM (titrated, usually from 37.9 µM), without a hit: top-dose activity change, negative = inhibition, actives largely listed as inhibitors; AID 540256; Lassa virus pseudotype entry inhibition, cell reporter; 300,000 compounds, 1.2% hits; calls by dose curve; tested in HEK293 cells; further: potency means the concentration at half of the fitted maximal effect; nearly all actives have a fitted effect of over 50% in size
Vaccinia mCherry: vaccinia inhibition (mCherry reporter). Vaccinia virus mCherry reporter infection, fluorescence. Potency, µM (doses to about 36.5 µM), inactives show at the highest dose activity change, negative = inhibition, most hits filed as inhibitors. 310,000 compounds, 0.63% hits. AID 720579; calls by dose curve; tested in A549 cells; further: potency means the concentration at half of the fitted maximal effect; nearly all actives have a fitted effect of over 35% in size
FMDV inh: foot and mouth disease virus antiviral activity; Potency, µM (highest dose often 57.9 µM), for the others: at the top dose activity change, negative = inhibition, actives largely listed as inhibitors; AID 1159524; FMDV antiviral cell-based qHTS; 410,000 compounds, 1.2% hits; calls by dose curve; tested in HEK293T cells; further: read-out not given here; potency means the concentration at half of the fitted maximal effect; nearly all actives have a fitted effect of over 45% in size
HCMV inh: inhibitors of human cytomegalovirus; activity change, negative = inhibition, % at 57.5 µM; HFF cells, HCMV-luciferase reporter, 72 h; active compounds read low; 410,000 compounds, 4.5% hits; in the data active means activity change below about -60%; inconclusive means no clear call, values can overlap the other calls; inactive means above about -39%
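Luciferase read-out from HCMV-luciferase-infected HFFs (MOI 1 PFU/cell) 72 h post infection at 37C; compounds added after 16 h cell attachment; activity normalized between buffer-only basal and Salinomycin (10uM) inhibitor controls.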
VACV Venus inh: inhibitors of vaccinia virus (Venus reporter) | 330,000 compounds, 0.46% hits | Potency, µM (top dose mostly 36.5 µM), for inactives: at the highest dose activity change, negative = inhibition, actives largely listed as inhibitors | Vaccinia virus Venus reporter expression, fluorescence; calls by dose curve; tested in A549 cells; further: potency means the concentration at half of the fitted maximal effect; nearly all actives have a fitted effect of over 30% in size
The depositor's hits bear a star; i = inactive; ? = inconclusive; . = no result shown; ! = not confirmed by another sample; [ ] = another dose, or the depositor's remark. In the library only some 6.5% were active in any assay of this set; here they are far more common. On the % scale 0 is the no-effect control and ±100 the full control effect.

SMILES	MARV entry inh	LASV entry inh	Vaccinia mCherry	FMDV inh	HCMV inh	VACV Venus inh
Cc1ccccc1OCC(=O)Nc1ccc(C(=O)Nc2ccccc2C(=O)O)cc1	-8%[46.1 µM]	5%[46.1 µM]	i	-1%	-70*	6%
CCn1c(SCC(=O)N/N=C/c2ccc(C)o2)nnc1-c1ccc(C(C)(C)C)cc1	-21%	?	-19%	32µM*	-11	-18%
CCOc1cc(CNC(=O)c2ccc3c(c2)NC(=O)C2CCCCN32)cc(OCC)c1OCC (centres undefined)	.	16%[46.1 µM]	-18%	0%	-10	-3%
COc1ccc(N(CC(=O)Nc2ccc(C)c(C)c2)S(=O)(=O)c2ccc(C)cc2)cc1OC	.	-9%[46.1 µM]	-5%	-19%	-13	1%
CCc1c(C)nc(N)nc1N1N=C1SCC#N	11%	-4%	.	3%	21	.
CCCCNC(=O)CSc1nc2cc3c(cc2c(=O)n1Cc1ccc(C(=O)NCCc2ccc(OC)c(OC)c2)cc1)OCO3	.	16%[46.1 µM]	-17%	-6%	-11	-25%
CCc1nnc2c3ccccc3nc(N3CCN(c4cc(Cl)ccc4C)CC3)n12	.	24%[46.1 µM]	-12%	-9%	-5	-15%
Cc1sc2ncnc(Sc3nnnn3-c3ccccc3)c2c1C	?	?	11µM*!	.	-71*	?
CS(=O)(=O)Nc1ccccc1C(=O)Nc1cccc(Cl)c1	?	-1%	?	.	-67*	-23%
CCOC(=O)c1cc(-c2ccc(OC)cc2)n(CCC(=O)Nc2cccc(C)c2C)c1C	.	-27%[46.1 µM]	-7%	-9%	19	-12%
COc1cccc(-c2ccnc(-n3ncc(C(=O)NCC4(N5CCCCC5)CCCC4)c3C)n2)c1	.	.	-8%	-6%	.	7%
COc1ccccc1Nc1ccc(NC(=O)c2cccc([N+](=O)[O-])c2C)cc1	.	.	.	?	-62*	.
CCc1nnc(N/N=C/c2ccccc2F)n1N	?	.	?	18%	-80*	?
Cn1nnnc1Sc1ncnc2scc(-c3cccc4c3sc3ccccc34)c12	.	.	.	28µM*	-92*	.
CNCc1ccccc1Sc1cccc2ccccc12	?	?	-19%	0%	?	-27%
CCOC(=O)c1cnc2ccc(C)cc2c1NCCc1ccc(OC)c(OC)c1	?	-25%[46.1 µM]	-26%	-33%	21	-18%
O=C(CSc1nnc(-c2ccco2)n1-c1ccccc1)NCC1CCCO1 (centres undefined)	9%	-2%	i	-19%	-69*	-12%
O=C(c1c2c(nc3ccccc13)C(=O)N(C1CCCCC1)C2)N1CCN(c2ccc(F)cc2)CC1	.	0%[46.1 µM]	-18%	-28%	33	-15%
COCCn1ccc2c(OCC(=O)NCc3ccccc3)cccc2c1=O	22%	1.6µM*	-7%	-1%	-10	-7%
CC(C)[C@@H]1Cc2c(C#N)c(N)sc(=S)c2CO1	1%	.	.	.	.	.
O=C(CSc1nnc(-c2ccc(O)cc2)n1Cc1ccccc1)NNC(=O)c1ccc(Br)cc1	16%	0%	-12%	-8%	-68*	-4%
CCCCc1nc2ccccc2c(=O)n1-c1ccc(Cl)cc1[N+](=O)[O-]	?	28%	.	-3%	-62*	.
O=C(N/N=C/c1ccccc1F)c1csc2c1CCCC2	10%	11µM*	i	1%	41	-20%
COC[C@H]1O[C@H](c2ccccc2)C=C[C@H]1OCc1cccc(Br)c1	-15%[14.2 µM]	.	.	.	.	.
CCOC(=O)CN1C(=O)NC(c2cccc(F)c2)C(C(=O)OC)=C1C (centres undefined)	-24%[14.2 µM]	.	.	.	.	.
SMILES	MARV entry inh	LASV entry inh	Vaccinia mCherry	FMDV inh	HCMV inh	VACV Venus inh
CC(C)CN(CC(C)C)CC(O)COc1ccccc1Br (centres undefined)	?	?	-26%	?	-76*	-24%
CCC(=O)Nc1cc(-c2nc3ccccc3s2)c(Cl)cc1Cl	-2%[46.1 µM]	-3%[46.1 µM]	-2%	2%	-101*	-8%
CCOC(=O)C1CCCN(C(=S)Nc2ccc(F)cc2)C1 (centres undefined)	1%[14.2 µM]	-8%	-1%	20%	-29	0%
COc1ccnc(N2CCN(c3ccc(Cl)cc3)CC2)c1C#N	-2%	-27%	-15%	?	-68*	-9%
COc1ccc(CCNC(=O)CSc2nc(-c3ccc(F)cc3)cc(C(F)(F)F)n2)cc1OC	1%[46.1 µM]	4%[46.1 µM]	-19%	-15%	-16	-1%
Cc1cccn2c(=O)c(C(=O)NC(C)c3ccccc3)c(O)nc12 (centres undefined)	1%[46.1 µM]	.	-20%	4%	-19	-19%
COc1ccc(-c2cc(C(=O)Nc3ccn(Cc4ccc(C)cc4)n3)no2)cc1OC	?	?	5%	-13%	-12	-3%
C=CCNc1ncnc2c1[nH]c1ccc(C)cc12	?	-15%	?	.	-68*	?
COC(=O)C1=C(C(=O)OC)SC2(S1)C(C(=O)OC)=C(C(=O)OC)Sc1c2ssc1=O	?	11µM*	7.1µM*	32µM*	-77*	7.1µM*
CC1(C)C(=O)N(CC(=O)Nc2ccc(OC(F)(F)F)cc2)c2ccccc21	.	0%[46.1 µM]	-5%	-25%	18	-4%
COc1ccc(N2CCc3c(C)nc4c(OC)cc(OC)cc4c32)cc1	?	?	?	?	-108*	?
Cn1nnnc1Sc1ncnc2scc(-c3ccc4c(c3)OCO4)c12	.	.	.	0%	-86*	.
COc1ccc(Nc2cc3c(cn2)nc(-c2ccc(OC)c(OC)c2)n3C)cn1	.	.	.	.	21	.
CC(C)Cn1c(=O)c2sccc2n2c(CCCC(=O)NCCc3ccc(Cl)cc3)nnc12	.	8%[46.1 µM]	-9%	20%	?	-6%
CCOC(=O)CN(C(=O)CSc1nnc(-c2cccc(OC)c2)o1)c1ccc(F)cc1	7%	?	.	-28%	-26	.
Cc1ccc(CSc2nc3cccnc3n2Cc2ccc(C(=O)NCCc3cccs3)cc2)cc1	.	?	-11%	-16%	107	-6%
c1ccc2sc(Sc3ncnc4sccc34)nc2c1	?	1%	-25%	1%	155	-11%
COc1ccc(OC)c(S(=O)(=O)N2CCC(n3c(C)nc4cccnc43)CC2)c1	.	0%[46.1 µM]	-11%	0%	4	-5%
COc1ccccc1Cn1c(-c2ccccc2OC)nc2ccccc21	3%	19%	-24%	?	-68*	-16%
O=C(CCl)N1c2ccccc2SCC1c1ccccc1 (centres undefined)	?	?	-27%	28µM*	-98*	-20%
COc1ccc(OC)c(C=C2CCc3ccccc3C2=O)c1	.	.	2%	37%	-96*	-22%
COc1ccc(NC(NC(=O)c2cccnc2)C(Cl)(Cl)Cl)cc1 (centres undefined)	?	-8%[46.1 µM]	-11%	21%	-85*	-7%
Cc1ccnc(NC(c2cccc(O)c2)c2ccc3ccc(C)nc3c2O)c1 (centres undefined)	3%[46.1 µM]	-9%[46.1 µM]	-15%	-17%	9	-7%
COc1ccccc1CNc1ncnc2sc(C(=O)N(C)C(C)C)c(C)c12	.	.	-17%	-11%	.	-12%
O=C1CCC(C(=O)OCC(=O)c2ccccc2)N1 (centres undefined)	?	25%	-8%	16%	34	0%
CC1=C(C(=O)OC2CCCC2)C(c2cccc(Cl)c2Cl)CC(=O)N1 (centres undefined)	-47%[46.1 µM]	15%[46.1 µM]	-18%	?	-75*	-15%
